{
  "source": "PubChem BioAssay (NCI)",
  "note": "About 83,000 compounds went through this panel and 20% of them were active in at least one assay; those are over-represented in the sample as a whole.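 For each line, cells grew in 96-well plates with the test compound present at a single concentration for 48 hours.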 A number with no mark means an inactive call. The source made the active and inactive calls. The calls were made as follows: active = growth percent below 10; inactive = the rest.",
  "data": [
    {"system": "MDA-MB-468 breast", "test": "NCI-60 one-dose screen, 48 h (100 = growth as untreated, 0 = no growth, -100 = all killed)", "details": "10 µM unless noted", "values": [
      {"smiles": "CC(C)OC(=O)Nc1cc(F)c(F)cc1F", "growth": "84%"},
      {"smiles": "CCOc1ccc(-n2nc(C(=O)NCc3ccccc3OC)nc2-c2cc(OC)c(OC)c(OC)c2)cc1", "growth": "72.4%"},
      {"smiles": "Cc1cccc2c(=O)c3c(sc12)c(NCCCN)nc1ccccc13", "growth": "-38.5% (active)"},
      {"smiles": "O=C(NC1CCC(Br)CC1)C1CCCC(S(=O)(=O)NC2CCCCC2)C1", "note": "(centres undefined)", "growth": "-3.64% [25 µM] (active)"},
      {"smiles": "O=C(Nc1ccc2c(c1)C(=O)c1ccccc1-2)c1ccccc1", "growth": "85.6%"},
      {"smiles": "Cc1nn(-c2ccccc2)c(N2CCCCC2)c1/C=N/NC(=O)Cn1c(=O)sc2ccccc21", "growth": "85.5%"},
      {"smiles": "Cc1cc(NCc2cc(Nc3ccnc4cc(Cl)ccc34)ccc2F)nc(N2CCSCC2)n1", "growth": "-17.3% (active)"},
      {"smiles": "COc1ccc(-n2c(SCc3cc(OC)c(OC)c(OC)c3)nc3ccc(C)cc3c2=O)c(OC)c1", "growth": "17.1%"},
      {"smiles": "O=c1[nH]c2ccc(Cl)cc2c2ccccc12", "growth": "68.1%"},
      {"smiles": "O=C1C(Cl)=C(Nc2ccccn2)C(=O)c2ccccc21", "growth": "37.1%"},
      {"smiles": "COc1ccc2c(c1)[nH]c(=O)c1c3cc(C)c(C)cc3cn21", "growth": "7.03% (active)"},
      {"smiles": "Clc1ccc2c(NCCNc3nc(N4CCCC4)nc4ccccc34)ccnc2c1", "growth": "-49.2% (active)"},
      {"smiles": "N#C/C(=C\\c1cn(Cc2ccccc2)c2ccccc12)C(=O)Nc1ncc(Cc2ccccc2Cl)s1", "growth": "-14.7% (active)"},
      {"smiles": "CCN1C(=O)N(CC)C2C1NN=c1s/c(=C3\\C(=O)N(CCc4ccccc4)c4ccccc43)c(=O)n12", "note": "(centres undefined)", "growth": "-11.3% (active)"},
      {"smiles": "CCOC(=O)/C(C)=C\\c1ccc(OC)c(OC)c1", "growth": "103%"},
      {"smiles": "Cc1ccc(/C=C2\\Oc3ccc(O)c(O)c3C2=O)cc1", "growth": "58.3%"},
      {"smiles": "O=c1[nH]c(Cl)nc2c1cnn2-c1ccccc1", "growth": "101%"},
      {"smiles": "COc1ccc(CNC(=O)C(=O)[C@H](Cc2ccccc2)NC(=O)c2[nH]c3ccccc3c(=O)c2C)cc1", "growth": "98.4%"},
      {"smiles": "CN(C)CN1CCN(c2ccc3nc(-c4ccc5nc(-c6ccc(C(F)(F)F)cc6)[nH]c5c4)[nH]c3c2)CC1", "growth": "13.7%"},
      {"smiles": "Cc1cc(=O)c2c(C)ccc(C)c2[nH]1", "growth": "96.8%"},
      {"smiles": "Cc1ccc(C2Oc3ccccc3C3CC(c4cccs4)=NN32)cc1", "note": "(centres undefined)", "growth": "109%"},
      {"smiles": "CSc1nc(=O)n(Cc2ccc(F)cc2)c(=O)n1Cc1ccc(C)cc1", "growth": "112%"},
      {"smiles": "Cc1ccc(C)c2c(C)c(C(=O)Nc3cccc(-n4cccn4)c3)oc12", "growth": "27.8% [50 µM]"},
      {"smiles": "CCOC(=O)c1c(C)oc(C)c(C(=O)OCC)c1=O", "growth": "103%"}
    ]}
  ]
}
